Measurements: PubChem BioAssay (Tox21)
Where “and” joins values, the source holds several entries; their conditions need not be identical. Equal entries are not always repeated. Records with an inconclusive call do not appear. A call without a number means that no potency is given here. Calls of active or inactive are those of the source. Calls follow the shape of the dose curve; as a rule, active = well fitted cell-killing curve with a large enough effect in the repeat runs; inconclusive = weak or mixed curves, or effect the other way; inactive = no such curve, though single readings can be large or run the other way.

assay: qHTS assay to identify small molecule antagonists of the thyroid receptor (TR) signaling pathway - cell viability counter screen (AID 743064); settings: GH3.TRE-Luc viability, CellTiter-Fluor, 24 h; series mostly up to 70.3 µM; also: nearly all actives have a fitted effect of over 50% in size
Source text: National Center for Advancing Translational Sciences [NCATS]
NIH Chemical Genomics Center [NCGC]
U.S. Environmental Protection Agency [EPA]
National Institutes of Environmental Health Sciences [NIEHS]
National Toxicology Program [NTP]
U.S. Food and Drug Administration [FDA]
Thyroid receptor (TR), a nuclear hormone receptor, plays an important role in development, proliferation, differentiation, metabolism, brain function, and cardiovascular system. […] To profile the Tox21 10K compound library in TR signaling, a cell-based GH3-TRE-Luc assay (GH3.TRE-Luc cell line, developed by the laboratory of Dr. Albertinka J. Murk, Wageningen University) was used to measure the inhibition of TR. GH3 (rat pituitary tumor) cells stably expressing a TR activity sensor consisting of two TR response elements and a luciferase reporter gene. The cytotoxicity of the Tox21 compound library against the GH3.TRE-Luc cell line was tested in parallel by measuring the cell viability using CellTiter-Fluor assay (Promega, Madison, WI) in the same wells.
Tox21 Assay Protocol Summary:
GH3.TRE-Luc cells were dispensed at 1500 cells/4 uL/well into 1536-well white solid bottom plates using a Multidrop Combi dispenser (Thermo Fisher Scientific Inc., Waltham, MA). After the assay plates were incubated at 37 C for 4 hours, 23 nL of library compound or DMSO controls was transferred to the assay plates by a pintool station (Kalypsys, San Diego, CA), followed by addition of 1 ul of T3 (1 nM, final concentration in the wells) to stimulate TR transactivation. The assay plates were incubated at 37 C for 23.5 h, and then 1 uL of CellTiter-Fluor reagent (Promega, Madision, WI) of measuring cytotoxicity was added to each well using a Bioraptr Flying Reagent Dispenser (FRD) workstation (Beckman Coulter, Indianapolis, IN, USA). The plates were incubated at 37C and 5% CO2 for additional 30 min, and fluorescence intensity was measured by a ViewLux plate reader (PerkinElmer, Shelton, CT).
Potency is read from the fitted curve at half-maximal effect.

Row | SMILES | Potency
1 | Clc1ccccc1 | inactive
2 | [Cl-].[Cl-].[Hg+2] | 1.33 µM (active) and 1.36 µM (active) and 243 nM (active)
3 | CON(C)C(=O)Nc1ccc(Cl)cc1 | inactive
4 | CC(C)(C)OOC(C)(C)CCC(C)(C)OOC(C)(C)C | inactive
5 | Cc1nc2ccccc2c(=O)n1-c1ccccc1Cl | 30 µM (active)
6 | CCCCNC(=O)OCC#CI | 6.82 µM (active) and 4.33 µM (active)
7 | CCN(C(C)=O)c1cccc(-c2ccnc3c(C#N)cnn23)c1 | inactive
8 | Nc1cc(Cl)cc(C(=O)O)c1Cl | inactive
9 | O=[N+]([O-])/C=C/c1ccccc1 | 13.9 µM (active) and 9.69 µM (active)
10 | O=C(O)C(O)C(O)C(=O)O (stereo not given) | inactive
11 | CN1C[C@H](C(=O)N[C@]2(C)O[C@@]3(O)[C@@H]4CCCN4C(=O)[C@H](Cc4ccccc4)N3C2=O)C=C2c3cccc4[nH]cc(c34)C[C@H]21 | inactive
12 | CC(C)(C)NCC(O)c1ccccc1Cl (stereo not given) | inactive
13 | C1CS1 | inactive
14 | c1ccc2c(c1)-c1cccc3cccc-2c13 | inactive
15 | N#CC1(N=NC2(C#N)CCCCC2)CCCCC1 | inactive
16 | CCSCc1ccccc1OC(=O)NC | inactive
17 | CCC1(CC)C(=O)NC(=O)NC1=O | inactive
18 | NNCCO | inactive
19 | O=C(CCl)CCl | 25.2 µM (active) and 15.4 µM (active)
20 | O=C1c2ccccc2C(=O)N1SC(Cl)(Cl)Cl | 4.27 µM (active) and 2.17 µM (active)

Row | SMILES | Potency
21 | COc1ccccc1N1CCNCC1 | inactive
22 | CC(C)OC(=O)Cc1ccccc1 | inactive
23 | CCC[N+](CCC)(CCC)CCC | inactive
24 | COC1=CC(=O)O[C@@H](/C=C/c2ccc3c(c2)OCO3)C1 | inactive
25 | CCC(C)(C)c1ccc(O)c(C(C)(C)CC)c1 | 12.1 µM (active) and 13.7 µM (active)
26 | COCc1cnc(C2=NC(C)(C(C)C)C(=O)N2)c(C(=O)O)c1 (stereo not given) | inactive
27 | CCOP(=O)(O)C(N)=O | inactive
28 | C[N+](C)(C)CC1CO1 (stereo not given) | inactive
29 | C[C@H](N)[C@H](O)c1ccc(O)c(O)c1 | 26.6 µM (active)
30 | O=C(Cc1ccccc1)c1ccccc1 | inactive
31 | CCCSP(=S)(OCC)Oc1ccc(SC)cc1 (stereo not given) | inactive
32 | CCCC(C)(COC(N)=O)COC(=O)NC(C)C (stereo not given) | inactive
33 | CN[C@@H](C)[C@H](O)c1ccccc1 | inactive
34 | C[Si](Cn1cncn1)(c1ccc(F)cc1)c1ccc(F)cc1 | 63.1 µM (active)
35 | O=C(O)c1cc(I)cc(I)c1I | inactive
36 | CC(C)[C@@H](C(=O)O[C@@H](C#N)c1cccc(Oc2ccccc2)c1)c1ccc(Cl)cc1 | inactive
37 | CC[N+]1(C)CCCC(OC(=O)C(O)(c2ccccc2)c2ccccc2)C1 (stereo not given) | inactive
38 | CC(=O)OC(c1ccccc1)C(Cl)(Cl)Cl (stereo not given) | inactive
39 | CCOP(=S)(S)OCC | inactive
40 | OC[P+](CO)(CO)CO | inactive
